An excerpt weighted towards active compounds, which were near 4.8% of everything screened.
Calb FLC = C. albicans growth modulation with fluconazole; C. albicans CaCi-2 (fluconazole-resistant clinical isolate) + fluconazole, Alamar Blue growth, 48 h; 300,000 tested, 0.57% active; growth inhibition, % (test concentration not listed);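 active = growth inhibition above about 58% in most replicates, limit read from the data, passing the limit was not always enough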;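 also: all wells also contain fluconazole at 8 µg/ml as a sub-toxic cotreatment; 0% = median of DMSO wells and 100% = median of geldanamycin control wells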
Beta apoptosis = beta cell apoptosis inhibition; protection from apoptosis, % (test concentration not listed); INS-1E cytokine-induced death, ATP luminescence, 48 h; percent of positive-control rescue, neutral wells zero; 300,000 tested, 0.8% active;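 active = Every replicate reaches about 75%, or at least half do and their mean reaches it too, limit read from the data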;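 also: 0% = cytokine-treated negative control wells and 100% = positive control rescue; higher means more ATP so stronger rescue from cytokine killing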
MPTP block = inhibitors of mitochondrial permeability transition pore; isolated mouse mitochondria, Ca2+ swelling absorbance, 30 min; inhibition, % at 10 µM; 360,000 tested, 1.4% active; AID 602449;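 active = inhibition of 50% or more, scaled per plate between neutral and stimulator controls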;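 also: 0% = DMSO wells given calcium and 100% = 1 mM EGTA wells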
CSC inhib = cancer stem cell inhibition. inhibition, % at 7.5 µM. cancer stem cell-like cells viability, luminescence. AID 2717. 300,000 tested, 1.1% active; in the data active = inhibition above about 75%; tested in HMLE shEcad cells
Mdm2-MdmX inh = inhibitors of human Mdm2/MdmX interaction; O15151+Q00987; SaOS-2 split-luciferase Mdm2/MdmX complementation, luminescence; inhibition, % at 8 µM; 330,000 tested, 3% active;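 active = inhibition of at least 50% at 8 µM in the primary screen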
Numbers without * were called inactive; ? = inconclusive; . = not tested or not shown.

SMILES | Calb FLC | Beta apoptosis | MPTP block | CSC inhib | Mdm2-MdmX inh
COc1ccc(-c2n[nH]c(C)c2-c2cnn(-c3ccccc3)c2)c(O)c1 | 95.4* | -1.4 | 5.1 | 21.5 | 30.9
O=[N+]([O-])c1cc([N+](=O)[O-])c(Oc2cccc3ccccc23)cc1NN1CCCCC1 | . | . | 7.2 | . | .
COc1ccccc1NC(=O)CSc1nnc(C2CCCCC2)n1-c1ccccc1 | -3.4 | -5.8 | 1.2 | 82.0* | 30.9
Cc1nn(Cc2ccc(Cl)cc2)c(C)c1NC(=O)c1cc(-c2ccc3c(c2)OCO3)on1 | -6.6 | 25.5 | 0.0 | 83.3* | -5.9
O=C(NC(=S)Nc1ccccc1N1CCCCC1)c1ccco1 | 14.6 | 3.5 | -0.2 | 41.4 | -11.4
N=c1ccn(Cc2ccc(Cl)cc2Cl)cc1 | -2.4 | 103.1* | -3.5 | 2.0 | 17.2
O=C(NCc1cccnc1)/C(=C\c1ccc(-c2ccc(Cl)c(Cl)c2)o1)S(=O)(=O)c1ccccc1 | ? | 104.7* | 1.2 | 112.7* | .
Nc1ncnc2c1ncn2[C@@H]1O[C@H](C(=O)N[C@H]2c3ccccc3C[C@H]2OC=O)[C@@H](O)[C@H]1O | . | . | 1.3 | . | .
COc1ccc(-c2ccc3oc(-c4ccc(OC)cc4)c(-c4ccc(OC)cc4)c3c2)cc1 | -4.8 | 1.8 | 0.6 | 13.6 | 4.4
Cc1oc2c(O)c(O)ccc2c(=O)c1-c1cnn(-c2ccccc2)c1 | -5.0 | -2.1 | 3.2 | 54.6 | 10.9
CCOC(=O)/C(=C\c1ccc(Cl)cc1)c1nc2sc(C)c(C)c2c(=O)[nH]1 | 30.2 | -26.0 | 1.5 | 117.7* | 37.5
O=C(c1ccccc1)c1ccc(OCCCCN2CCCCC2)cc1 | -10.0 | 2.2 | -0.1 | 35.4 | 3.6
O=C1C=CN2CCCCC2CC1 (stereo unspecified) | . | 25.2 | -1.6 | -4.3 | -7.4
Cc1ccc(NC2=C(NCCO)C(=O)c3ccccc3C2=O)cc1 | 0.9 | 18.5 | 1.8 | 7.8 | -32.5
CN(CC(=O)Nc1ccc(Cl)c(Cl)c1)CC(=O)Nc1ccc2c(c1)OCO2 | . | 0.6 | 3.4 | 80.1* | 2.3
O=C1CCCCC/C1=N/Nc1ccc(OCc2ccccc2)cc1 | 94.1* | -3.9 | 5.2 | 57.5 | -3.4
CCc1ccc(NC(=S)Nc2cc(C(=O)O)ccc2N2CC3CC(C2)c2cccc(=O)n2C3)cc1 (stereo unspecified) | -11.1 | 4.1 | -0.3 | -9.4 | -10.3
O=c1[nH]c(Nc2ccc3c(c2)OCCO3)nnc1Cc1ccccc1 | 120.2* | . | 0.1 | -1.2 | -3.2
O=C(Nc1cccc(-c2csc(Nc3ccccc3)n2)c1)c1ccccc1 | 9.7 | 37.4 | 0.6 | 99.6* | -8.0
CCNC(=S)NNC(=O)c1cc(-c2ccc(OC)cc2)nc2ccccc12 | 99.3* | 53.4 | 4.4 | 26.3 | -31.2
O=C(CCC1CCCC1)Nc1ccc(C(=O)NCc2cccnc2)cc1 | -3.7 | 100.1* | 2.2 | ? | 6.3
CCc1ccc(-c2cc(C)no2)cc1S(=O)(=O)N1CCN(c2ccccn2)CC1 | -0.3 | 1.6 | -0.2 | 15.5 | 28.5
CCCOc1c(Cl)cc(C(=O)Nc2ccc3c(c2)OCO3)cc1OCC | 1.0 | 14.6 | 4.2 | 79.2* | 38.9
O=C(Nc1cccc2c1[nH]c(=O)c1ccccc12)C(F)(F)F | . | . | -1.1 | . | .
COc1ccccc1NC(=O)Nc1ccc(-n2ccc(C(F)(F)F)n2)cc1 | -0.2 | 13.3 | 28.2 | 83.2* | -16.8
SMILES | Calb FLC | Beta apoptosis | MPTP block | CSC inhib | Mdm2-MdmX inh
O=C(Nc1ccc(NC(=S)NC(=O)c2ccccc2Cl)cc1)c1cccc(Cl)c1 | ? | -1.1 | -0.7 | 79.4* | 17.1
COc1cccc(C(=O)C(C#N)=C(SC)SC)c1 | -2.1 | 36.0 | 3.6 | 82.8* | 34.5
CC(C)(C)c1cc(C(=O)NNc2ccc(OC(F)(F)F)cc2)n(Cc2ccccc2)n1 | 80.6* | 6.1 | 12.7 | 77.9* | 15.3
CCc1cc2c(=O)nc3n(c2s1)Cc1ccccc1/C3=C(/O)c1ccccc1Cl | -4.7 | 89.2* | 1.5 | . | 46.9
O=C(NCCc1nnc2ccc(NCc3cccnc3)nn12)c1ccccc1F | 1.0 | -4.2 | 0.8 | 9.4 | 18.0
CCc1nc2ccc(C(=O)N(C)CC(=O)Nc3cccc(F)c3)cc2nc1CC | . | 0.9 | -0.4 | . | 8.8
C[C@H](CO)N1C[C@H](C)[C@@H](CN(C)C(=O)NC2CCCCC2)Oc2c(NC(=O)Cc3ccccc3)cccc2C1=O | . | 2.4 | -1.7 | 1.7 | 12.8
CCn1c(=O)cc(OCC(=O)NCCCN2CCCC2=O)c2ccccc21 | 2.0 | -5.6 | 0.1 | 5.1 | 3.2

Screening data as filed in PubChem BioAssay.
